In PubChem BioAssay AID1376 (SRMLSC, 2008):
Hit rate of the full screen: of about 220,000 compounds, about 530 (0.24%) were called active. This excerpt belongs to a sample that is enriched for actives. Results with a measured potency or affinity are listed apart. Unmarked numbers belong to inactive results. Cut-off read from the data, not from the text of the source: active = inhibition above about 13%; inconclusive = no clear call, values can overlap the other calls; inactive = below that.

Biological target: Bifunctional protein GlmU (Mycobacterium tuberculosis (strain ATCC 25618 / H37Rv)) (UniProt P9WMN3)
Assay: inhibition of mycobacterial GlmU enzyme – biochemical, glucosamine-1-phosphate acetyltransferase (AID 1376);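 note: 0% = complete reaction with vehicle and 100% = reaction without substrate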
Settings: M. tuberculosis GlmU acetyltransferase enzyme assay; stronger effect = higher value;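 tested at 30 µM in the primary screen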

Bifunctional protein GlmU (Mycobacterium tuberculosis (strain ATCC 25618 / H37Rv)), sequence (P9WMN3 whole entry, looked up): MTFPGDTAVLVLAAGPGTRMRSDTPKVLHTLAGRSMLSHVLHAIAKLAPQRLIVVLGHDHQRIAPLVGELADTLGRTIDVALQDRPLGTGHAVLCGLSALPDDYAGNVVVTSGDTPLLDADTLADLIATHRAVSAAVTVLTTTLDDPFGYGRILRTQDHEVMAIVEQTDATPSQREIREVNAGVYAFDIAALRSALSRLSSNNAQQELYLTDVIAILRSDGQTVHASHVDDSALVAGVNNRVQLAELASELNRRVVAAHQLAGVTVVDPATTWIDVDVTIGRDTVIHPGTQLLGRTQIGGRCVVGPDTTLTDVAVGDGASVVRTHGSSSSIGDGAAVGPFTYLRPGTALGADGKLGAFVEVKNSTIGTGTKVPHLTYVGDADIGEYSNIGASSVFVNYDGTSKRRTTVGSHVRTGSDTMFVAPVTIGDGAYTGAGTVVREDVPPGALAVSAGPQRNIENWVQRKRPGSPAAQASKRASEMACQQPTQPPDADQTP

| SMILES | inhibition |
| --- | --- |
| CC(C)CCN1CCN(CC#Cc2ccccc2)CC1CCO (stereo unspecified) | -6.43% |
| CCOc1ccccc1NC1=C(Cl)C(=O)N(c2ccc(OC)cc2)C1=O | -5.57% |
| Cc1oc(C(C)(C)C)cc1C(=O)N1CCN(C(c2ccccc2)c2ccccc2)CC1 | -0.86% |
| O=c1cc(Cl)[nH]c(=O)n1CCNc1ncc(C(F)(F)F)cc1Cl | -0.65% |
| COc1cc(CNCCN(C)C)c(Br)cc1OCC(=O)NCc1ccccc1 | -1.96% |
| Cc1ccc(N2CC(C(=O)NCCC(C)C)CC2=O)cc1 (stereo unspecified) | 1.29% |
| O=C1CC(c2ccccc2)Cc2nc3nc(C(F)(F)F)nn3cc21 (stereo unspecified) | 2.78% |
| O=C(c1ccccc1F)N1CCN(c2ccc([N+](=O)[O-])c(NCc3cccnc3)c2)CC1 | 4.22% |
| Cc1ccc(S(=O)(=O)Nn2c(O)c(C=C3N=c4ccccc4=N3)sc2=S)cc1 | 0.22% |
| O=S(=O)(c1ccccc1)c1cc(O)ccc1O | 12.9% (active) |
| O=c1/c(=C/c2ccc(O)c([N+](=O)[O-])c2)sc2nc3ccccc3n12 | 8.42% |
| O=C(CSc1nc2ccccc2n1CCc1ccccc1)N1CCOCC1 | -3.44% |
| CCCNC(=O)c1nnsc1Sc1ccc(Cl)cc1 | 1.02% |
| CN1CCN(CC(=O)Nc2sc3c(c2C#N)CCC(C(C)(C)C)C3)CC1 (stereo unspecified) | 2.19% |
| O=C(c1ccc2c(c1)OCCO2)N1CCN(Cc2ccccc2)CC1 | 0.55% |
| COc1ccc(N2CCN(c3ccc(N)cc3C#N)CC2)cc1 | -1.62% |
| CCOC(=O)c1cnc2c(-c3ccc(Cl)cc3)c(C)nn2c1N | -0.25% |
| Cc1ccc(C)c2[nH]c(=O)c(CN(Cc3ccc4c(c3)OCO4)Cc3nnnn3Cc3ccco3)cc12 | 2.41% |
| O=C(Cn1cnc2ccccc2c1=O)N1CCN(c2ccccc2)CC1 | 5.67% |
| CN(c1ccccc1)c1nc(N)c([N+](=O)[O-])c(NCc2ccccc2)n1 | -0.66% |
| O=C/C(=C\Nc1ccccn1)c1nc2ccccc2o1 | 13.3% (active) |

| SMILES | inhibition |
| --- | --- |
| CCn1c(CSc2nc3ccccc3s2)nnc1SCC(=O)c1ccc(O)c(O)c1 | 5.09% |
| Cc1ccc(-c2nnn(CC(=O)N(Cc3ccco3)C(C(=O)NC(C)(C)C)c3cccs3)n2)o1 (stereo unspecified) | 1.32% |
| Nc1nonc1C(=O)N/N=C/c1ccc(-c2cccc([N+](=O)[O-])c2)o1 | 1.58% |
| O=[N+]([O-])c1ccc(Cl)c2c1C1C=CCC1C(c1ccccn1)N2 (stereo unspecified) | 3.42% |
| Nc1nc(SCC(=O)NCc2ccccc2)n[nH]1 | 0.23% |
| Cc1ccccc1NC(=O)C(C)n1c2ccccc2c2nc(=O)cc(C)n21 (stereo unspecified) | -3.29% |
| N#Cc1ccc(N=c2ssnc2Cl)cc1 | 18.4% |
| COc1cc(/C=N/NC(=O)CCn2c3ccccc3c3ccccc32)cc(OC)c1OC | 1.58% |
| Cc1cccc(NC(=O)CN2C(=O)S/C(=C\c3ccc(-c4cccc(C(=O)O)c4C)o3)C2=O)c1 | 5.54% |
| COc1ccc(OCCCC(=O)Nc2cc([N+](=O)[O-])ccc2C)cc1 | 0.05% |
| COC(=O)c1ccc(S(=O)(=O)N2CCN(C)CC2)n1C | -8.72% |
| Cc1nnsc1C(=O)Nc1ccc(Cl)cc1 | 5.53% |
| COc1ccc(-c2nnc3ccc(SCC(=O)NCc4ccco4)nn23)cc1 | -0.33% |
| CC(=O)c1ccc(N2CCN(C(=S)Nc3ccccc3F)CC2)cc1 | -4.01% |
| O=C(NC1CCCCC1)c1cc(Cl)nc2ccccc12 | 1.21% |
| Cc1ccc2c(c1C)NC(C(=O)O)C1CC=CC21 (stereo unspecified) | 13.2% (active) |
| Cc1ccc(C(=O)/C=C/Nc2ccc(S(=O)(=O)Nc3onc(C)c3C)cc2)cc1 | 14.2% (active) |
| Cc1[nH]c(=O)[nH]c(=O)c1/C=N/NC(=O)[C@H](C)NC(=O)OC(C)(C)C | 12.9% (active) |
| O=C(CN1CCC(NC(=O)Cc2ccccc2)CC1)Nc1cccc2ccccc12 | 4.11% |
| O=C(O)c1ccc2c(c1Sc1ccccc1)C(=O)c1ccccc1C2=O | 7.96% |
| CC(=O)Nc1ccc(C(=O)NNC(=O)c2cc([N+](=O)[O-])cc([N+](=O)[O-])c2)cc1 | 2.49% |

| SMILES | inhibition |
| --- | --- |
| CCn1c2ccccc2c2cc(NC(=O)CSc3nnc(-c4ccc(OC)cc4)n3N)ccc21 | 1.4% |
| C=CCc1cc(/C=C/c2nc(O)c([N+](=O)[O-])c(=O)[nH]2)cc(OC)c1O | 14.5% (active) |
| CCOc1ccc(OCC(=O)c2c(O)c3ccccc3oc2=O)cc1 | 14.2% (active) |
| O=C(O)CC(C(=O)Nc1ccc(Cl)c(Cl)c1)C1CCCO1 (stereo unspecified) | 5.87% |
| O=C(Cn1cnc2c(nnn2Cc2ccc(F)cc2)c1=O)N1CCCc2ccccc21 | -5.31% |
| CC1(C)Cc2cccc(OCC(=O)N3CCN(S(=O)(=O)c4ccc(F)cc4)CC3)c2O1 | -1.15% |
| O=C1CN=C(c2ccc(Br)cc2)c2oc3ccccc3c2N1 | 14.2% (active) |
| Cc1ccc(C(C)C)c(OCC(=O)c2c(O)c3ccccc3oc2=O)c1 | 4.14% |
| Cn1c(SCC(=O)c2ccc3c(c2)NC(=O)CO3)nc2ccccc21 | -5.28% |
| OCC1(CCc2ccccc2)CCN(Cc2c(F)ccc(F)c2F)CC1 | 3.84% |
| CC(=O)Nc1cccc(Oc2ccc([N+](=O)[O-])cc2Cl)c1 | 2.81% |
| Cc1ccc(NS(=O)(=O)c2ccc(C3CCCCC3)cc2)cc1 | -5.89% |
| CN(Cc1ccco1)C(=O)c1c[nH]c2ccc(S(=O)(=O)Nc3ccc4c(c3)OCCO4)cc2c1=O | 3.32% |
| COc1ccc(OC)c(NC(=O)COC(=O)c2ccc(S(=O)(=O)N3CCOCC3)cc2)c1 | 14.5% (active) |
| N#CC12CCCCC1CC1CCCCC1(C#N)N2CCO (stereo unspecified) | 0.23% |
| O=C(N1CCN(Cc2ccc3c(c2)OCO3)CC1)C12CC3CC(CC(C3)C1)C2 | 3.26% |
| Cc1ccnc(SCc2cn3c(C)cc(C)nc3n2)n1 | -0.65% |
| CCC1=NN2C(=N)/C(=C\c3ccc(SCc4ccco4)o3)C(=O)N=C2S1 | 4.74% |
| O=C(/C=C/c1ccco1)c1ccc(NC(=O)C23CC4CC(CC(C4)C2)C3)cc1 | -0.76% |
